Screening results (PubChem BioAssay)
Sampled rows, rich in hits. Any-hit rate of the full collection: about 14%.
Sm TGR block: S. mansoni TGR enzyme inhibition; Q962Y6; AID 485364; Potency, µM (doses to about 114 µM), without a hit: top-dose activity change, negative = inhibition, actives largely listed as inhibitors; purified TGR, DTNB reduction, TNB absorbance 405 nm; 360,000 compounds, 3% hits; further: potency means the concentration at half of the fitted maximal effect; nearly all actives have a fitted effect of over 60% in size
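Kinetic colorimetric format: TGR-catalysed, NADPH-driven DTNB reduction monitored via TNB absorbance. Enzyme dispensed at 20 nM; compound exposure 15 min at room temperature before reaction start.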
Pf growth 96h: P. falciparum growth inhibition at 96 hour, primary screen for plastid delayed-death inhibitors; P. falciparum luciferase reporter growth, 96 h; Potency, µM (top dose mostly 28.7 µM), for the others: at the highest dose activity change, negative = inhibition, hits mostly inhibitors; 320,000 compounds, 6.9% hits; further: potency means the concentration at half of the fitted maximal effect
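Compounds incubated with erythrocytes infected by luciferase-expressing P. falciparum (2% hematocrit, 0.05% parasitemia final) for 96 hours, 37 C in 5% CO2. Growth inhibition scored as decreased luciferase luminescence.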
FBPA Giardia inh: Giardia lamblia aldolase inhibition | A8B2U2 | purified Giardia FBPA | Potency, µM (doses to about 59.6 µM), inactives show top-dose activity, negative = inhibition, usual class: inhibitors | 290,000 compounds, 0.71% hits | AID 2451; further: potency means the concentration at half of the fitted maximal effect; nearly all actives have a fitted effect of over 55% in size
Target sequence (A8B2U2 whole entry, looked up): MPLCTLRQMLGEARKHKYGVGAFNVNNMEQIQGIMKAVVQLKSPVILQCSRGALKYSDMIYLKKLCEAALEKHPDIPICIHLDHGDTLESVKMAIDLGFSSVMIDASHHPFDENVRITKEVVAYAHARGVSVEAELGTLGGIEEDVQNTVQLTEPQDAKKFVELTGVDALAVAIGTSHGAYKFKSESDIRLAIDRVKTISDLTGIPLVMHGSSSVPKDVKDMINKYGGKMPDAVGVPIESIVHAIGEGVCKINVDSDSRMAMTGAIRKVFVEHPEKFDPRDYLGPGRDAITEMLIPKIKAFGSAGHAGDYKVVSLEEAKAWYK
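40 nM FBPA preincubated 10 min at RT with compound (up to 57.5 uM final), then substrate plus GAPDH/TPI/NAD/arsenate coupling and diaphorase/resazurin added. Fluorescence read after 20 min at RT, 525/598 nm.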
HCMV inh: inhibitors of human cytomegalovirus; AID 1259415; HFF cells, HCMV-luciferase reporter, 72 h; active compounds read low; 410,000 compounds, 4.5% hits; activity change, negative = inhibition, % at 57.5 µM; in the data active means activity change below about -60%; inconclusive means no clear call, values can overlap the other calls; inactive means above about -39%
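Cell-based, HFFs, 1000 cells/well, 16 h 37C; cpds in DMSO + HCMV-luc, MOI 1 PFU/cell; 72 h 37C; OneGlo luminescence after 5 min RT; norm. to buffer vs Salinomycin 10uM.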
Pf growth 48h: inhibits P. falciparum growth in the first generation, 48 h | P. falciparum luciferase growth in erythrocytes, 48 h | Potency, µM (doses to about 28.7 µM), without a hit: top-dose activity change, negative = inhibition, most hits filed as inhibitors | 310,000 compounds, 5.9% hits; further: potency means the concentration at half of the fitted maximal effect
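Cell-based growth assay: transgenic P. falciparum expressing firefly luciferase, cultured in red cells within RPMI 1640 containing 0.5% w/v Albumax, 24 mM bicarbonate and gentamycin. A drop in luciferase activity indicates inhibition.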
* hit, by the source's call. Unless noted, the call rests on the fitted dose curve; in most records, active means well fitted curve in the direction sought with a large enough effect; inconclusive means small, poorly fitted or top-dose-only effect, or another doubt; inactive means no such curve, though single readings can be large; an effect the other way counts as inactive or inconclusive. On the % scale 0 is the no-effect control and ±100 the full control effect.

O=S(=O)(c1ccc(-c2csc(-c3cccnc3)n2)cc1)N1CCCCC1 was read as Sm TGR block -14%, FBPA Giardia inh 0%, HCMV inh -62* and Pf growth 48h inconclusive.
COc1ccc(C2C(C#N)=C(N)Oc3cc(C)n(Cc4ccco4)c(=O)c32)cc1 (stereo not drawn) was read as Sm TGR block 32µM*, FBPA Giardia inh inconclusive, HCMV inh -10 and Pf growth 48h 12%.
CO/N=C/CC(=O)c1ccc([N+](=O)[O-])c(CS(=O)(=O)c2ccc(Cl)cc2)c1 was read as Sm TGR block -9%, Pf growth 96h inconclusive, FBPA Giardia inh -8%, HCMV inh 8 and Pf growth 48h 15µM*.
Cc1c(C(=O)NCc2ccc(C(C)C)cc2)sc(=O)n1Cc1ccc(S(=O)(=O)N(C)C)cc1 was read as HCMV inh -68*.
`Cc1cc(NC(=O)CCC(=O)N(c2cccnc2)C(C(=O)NC2CCCC2)c2ccccc2)no1` (stereo not drawn) gave Sm TGR block 2%, Pf growth 96h 29%, FBPA Giardia inh 11%, HCMV inh -29 and Pf growth 48h -20%.
`CN(C)CCN(Cc1ccco1)C(=O)c1oc2ccccc2c1NC(=O)c1ccccc1` gave Sm TGR block -6% and HCMV inh -61*.
`COC(=O)CN(C#N)c1nc(OC)nc(N(C)C)n1` gave Sm TGR block -37%, Pf growth 96h 4%, FBPA Giardia inh -2%, HCMV inh 6 and Pf growth 48h -5%.
Screening COc1ccc(NC(=O)Nc2cccc(Cl)c2Cl)c(OC)n1 returned Sm TGR block 4%, Pf growth 96h 9.3µM*, FBPA Giardia inh -2%, HCMV inh -70* and Pf growth 48h inconclusive.
For O=C1NC(=S)NC1(c1ccccc1)c1ccccc1 the results were HCMV inh -16.
COc1cccc(C(=O)C2CN(C)CC2c2ccc(Cl)cc2)c1 (stereo not drawn) was read as Pf growth 96h inconclusive, FBPA Giardia inh 3%, HCMV inh -32 and Pf growth 48h inconclusive.
Screening OCc1ccc(O)c2ncccc12 returned Sm TGR block 22µM*, Pf growth 96h inconclusive, FBPA Giardia inh inconclusive, HCMV inh -98* and Pf growth 48h 9.3µM*.
`CCN(C(=O)C1CCN(c2nc(-c3ccc(OC)cc3)no2)CC1)c1ccc(OC)cc1` gave Sm TGR block 8%, Pf growth 96h 2%, FBPA Giardia inh -13%, HCMV inh -73* and Pf growth 48h 9.3µM*.
Screening CCCc1cc(=O)oc2cc(C)cc(OCC(=O)NCc3ccccn3)c12 returned Sm TGR block 0%, Pf growth 96h 2.6µM*, FBPA Giardia inh -7%, HCMV inh -22 and Pf growth 48h inconclusive.
For COc1ccc(-c2cc(C(=O)Nc3cc(S(=O)(=O)N4CCOCC4)ccc3N3CCOCC3)c3ccccc3n2)cc1 the results were Sm TGR block 6%, Pf growth 96h inconclusive, FBPA Giardia inh -10%, HCMV inh -5 and Pf growth 48h inconclusive.
For CC(C)c1nc(SCC(=O)Nc2ccc(N(C)C)cc2)c2ccccc2n1 the results were Sm TGR block -5%, Pf growth 96h 27%, FBPA Giardia inh 0%, HCMV inh -77* and Pf growth 48h 12µM*.
For COc1ccc(NC(=O)COC(=O)C2CCN(S(=O)(=O)c3ccccc3)CC2)cc1Cl the results were Sm TGR block -20%, Pf growth 96h 11%, HCMV inh -4 and Pf growth 48h 9%.
Screening CCOC(=O)c1c(NC(=O)c2ccc(S(=O)(=O)N(CC(C)C)CC(C)C)cc2)sc2c1CCN(C(=O)OCC)C2 returned Sm TGR block -2% and HCMV inh -20.
CC1CC(C)CN(CCCNC(=O)Cn2ncc3c(=O)oc4ccccc4c32)C1 (stereo not drawn) was read as Sm TGR block 1%, Pf growth 96h inconclusive, FBPA Giardia inh -1% and HCMV inh -8.
`O=C(c1ccccn1)N(CCO)C(c1ccccc1)c1nc2ccccc2[nH]1` (stereo not drawn) gave HCMV inh 23.
